Pf growth 96h = Primary qHTS for delayed death inhibitors of the malarial parasite plastid, 96 hour incubation; actives 6.9% (n = 320,000); AID 504834, 2011; Potency, µM (titrated, usually from 28.7 µM), for inactives: at the highest dose activity change, negative = inhibition, most hits filed as inhibitors; P. falciparum luciferase reporter growth, 96 h; note: potency is the fitted concentration of half-maximal effect; % is set by controls: 0 for no effect and ±100 for the full control effect
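Erythrocytes infected with luciferase-expressing P. falciparum were dispensed at 2% hematocrit and 0.05% parasitemia (final), then incubated with compounds 96 hours at 37 C in 5% CO2. Luminescence after detection reagent addition reported growth.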
NS1 inh = qHTS Assay for Inhibitors of Influenza NS1 Protein Function. Potency, µM (top dose mostly 46.1 µM), for inactives: top-dose activity, positive = more growth. actives 0.4% (n = 270,000); calls by dose curve; note: potency is the fitted concentration of half-maximal effect; actives are rising curves; nearly all actives have a fitted effect of over 50% in size
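Read-out: OD600 growth recovery of NS1-expressing budding yeast. Cells grown overnight at 30C in -URA glucose medium, washed, resuspended and diluted 1:100 in 2% galactose assay medium, pH 6.0. Same strain lacking NS1 served as positive control.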
Shiga toxin inh = A qHTS for Small Molecule Inhibitors of Shiga Toxin; Vero cells, Shiga toxin protein synthesis inhibition reporter; inhibition, % at 38.7 µM; actives 9.2% (n = 290,000); AID 2315, 2010; in the data active = inhibition mostly above about 28%, no sharp cut-off; inactive = mostly below about 43%; note: 0% is about no effect
Pf growth 48h = Primary qHTS for delayed death inhibitors of the malarial parasite plastid, 48 hour incubation. actives 5.9% (n = 310,000). P. falciparum luciferase growth in erythrocytes, 48 h. AID 504832, 2011. Potency, µM (doses to about 28.7 µM), for the others: at the top dose activity change, negative = inhibition, most hits filed as inhibitors; note: potency is the fitted concentration of half-maximal effect; % is set by controls: 0 for no effect and ±100 for the full control effect
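Cell-based growth assay: transgenic P. falciparum expressing firefly luciferase, cultured in red cells within RPMI 1640 containing 0.5% w/v Albumax, 24 mM bicarbonate and gentamycin. A drop in luciferase activity indicates inhibition.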
SARS PLP yeast = qHTS of Yeast-based Assay for SARS-CoV PLP; AID 485353, 2010; actives 0.19% (n = 330,000); Potency, µM (top dose mostly 32.9 µM), for inactives: at the top dose activity, positive = growth rescue, usual class: activators; S. cerevisiae expressing SARS-CoV PLpro, growth rescue; calls by dose curve; note: potency is the fitted concentration of half-maximal effect; 0% is about no effect; nearly all actives have a fitted effect of over 55% in size
CHX counter = Cycloheximide Counterscreen for Small Molecule Inhibitors of Shiga Toxin; cell reporter, cycloheximide protein synthesis inhibition counterscreen; AID 2314, 2010; max response, %; actives 12% (n = 300,000); in the data active = max response mostly above about 13%, no sharp cut-off; inactive = mostly below about 14%; note: read at 38.3 µM for the half of the compounds with a filed dose; 0% is about no effect
* = called active by the depositor; [ ] = dose if it differs, or a comment. An excerpt weighted towards active compounds, which were near 21% of everything screened. Unless noted, calls come from the whole dose curve; as a rule, active = well fitted inhibition curve with a large enough effect; inconclusive = small, poorly fitted or top-dose-only effect, or another doubt; inactive = no such curve, though single readings can be large or run the other way.

COc1ccccc1-c1noc(-c2cccnc2)n1 was read as Pf growth 96h 105%, NS1 inh -4%, Shiga toxin inh 67*, Pf growth 48h 103%, SARS PLP yeast -10% and CHX counter 29*.
Screening CCOc1ncccc1C(=O)Nc1ccc(C)c(S(=O)(=O)N2CCCCCC2)c1 returned Pf growth 96h inconclusive, Pf growth 48h 13µM* and SARS PLP yeast -4%.
For Cc1nc(N2CCN(C)CC2)c2c(C)c(C(=O)Nc3ccc(C)c(F)c3)sc2n1 the results were Pf growth 96h inconclusive, NS1 inh 2%, Shiga toxin inh -9, SARS PLP yeast -4% and CHX counter -1.
For CCCCN(C(=O)/C=C/c1ccc(OC)cc1)C1CCS(=O)(=O)C1 (stereo not drawn) the results were Pf growth 96h inconclusive, Pf growth 48h -14% and SARS PLP yeast -2%.
CC(=O)OCCCN1C(=O)c2ccc(Br)cc2C1=O was read as Pf growth 96h 12%, NS1 inh -8%, Shiga toxin inh 8, Pf growth 48h 1%, SARS PLP yeast 1% and CHX counter 4.
`COc1ccccc1C(=O)NC(CCSC)C(=O)NCCCn1nc(C)cc1C` (stereo not drawn) gave Pf growth 96h 6%, Pf growth 48h -7% and SARS PLP yeast 1%.
Screening CC(=O)c1cccc(NC(=O)N2CCCC2C(=O)NCc2ccc(F)cc2)c1 (stereo not drawn) returned Pf growth 96h 10µM*, NS1 inh 7%, Shiga toxin inh 13, Pf growth 48h -7%, SARS PLP yeast 8% and CHX counter 6.
Screening COc1cccc(NC(=O)CN(C)C(=O)c2cccc(S(=O)(=O)Nc3ccccc3OC)c2)c1 returned Pf growth 96h inconclusive and Pf growth 48h 13µM*.
For O=C(/C=C/Nc1ccc(F)cc1)c1ccc(Br)cc1 the results were Pf growth 96h 3%, NS1 inh -7%, Shiga toxin inh 116*, Pf growth 48h inactive, SARS PLP yeast 1% and CHX counter 30*.
`Cn1c(NN=O)nc2ccccc21` gave Pf growth 96h inconclusive, NS1 inh 7%, Shiga toxin inh 49*, Pf growth 48h 12µM*, SARS PLP yeast 0% and CHX counter 28*.
For Cc1cccc(OCC(=O)Nc2ccccc2N2CCCCC2)c1 the results were Pf growth 96h -10%, NS1 inh -73%, Shiga toxin inh -8, Pf growth 48h inconclusive, SARS PLP yeast -9% and CHX counter -3.
`O=C(NCC1CCCO1)c1csc2c1CCCC2` (stereo not drawn) gave Pf growth 96h inconclusive, NS1 inh -3%, Shiga toxin inh 31, Pf growth 48h 23%, SARS PLP yeast -1% and CHX counter 40*.
For CC(=O)Nc1ccc(N/C=C(\C=O)c2nc3ccccc3o2)cc1 the results were Pf growth 96h inconclusive, NS1 inh -2%, Shiga toxin inh -11, Pf growth 48h 58%, SARS PLP yeast 0% and CHX counter 14.
Brc1ccc(-c2nc3ncccn3c2Nc2ccc3c(c2)OCCO3)o1 was read as Pf growth 96h 24%, NS1 inh 7%, Shiga toxin inh 15, SARS PLP yeast 10% and CHX counter 29.
Screening CCOC(=O)c1ccc(N=Nc2c(C)c(C#N)c(O)[nH]c2=O)cc1 returned Pf growth 96h 18%, NS1 inh 3%, Shiga toxin inh 83*, Pf growth 48h inconclusive, SARS PLP yeast 2% and CHX counter 46*.
Screening COc1ccc(S(=O)(=O)N(C)CC(=O)NCCc2ccccc2)cc1OC returned Pf growth 96h 15µM*, NS1 inh -4%, Shiga toxin inh -16, Pf growth 48h inconclusive, SARS PLP yeast 0% and CHX counter -2.
For COc1cc(OC)cc(C(=O)Nc2cccc(N3CCCC3)c2)c1 the results were Pf growth 96h 42%, NS1 inh 10%, Shiga toxin inh -9, Pf growth 48h inconclusive, SARS PLP yeast 0% and CHX counter -3.
For Cc1ccc(-c2csc(NC(=O)C[n+]3cc(-c4ccc(C)cc4)n4c3CCC4)n2)cc1 the results were Pf growth 96h -46%, NS1 inh 4%, Shiga toxin inh 38, Pf growth 48h inconclusive, SARS PLP yeast 0% and CHX counter 13.
Cc1ccc(CS(=O)Cc2ccc(C(=O)N3CCN(c4ccccn4)CC3)o2)cc1 (stereo not drawn) was read as Pf growth 96h 34%, NS1 inh -14%, Shiga toxin inh 8, Pf growth 48h -18%, SARS PLP yeast -2% and CHX counter -2.
For COc1ccc(-c2cccc(C3CC=CC4C3C(=O)N(Cc3ccccc3)C4c3ccc(C(F)(F)F)cc3)c2)cc1 (stereo not drawn) the results were Pf growth 96h 7.4µM*, NS1 inh -5%, Shiga toxin inh -5, Pf growth 48h 6.6µM*, SARS PLP yeast 2% and CHX counter 0.
For CNC(=S)N/N=C/c1c2ccccc2c(Cl)c2ccccc12 the results were Pf growth 96h 10µM*, NS1 inh -19%, Shiga toxin inh 87*, Pf growth 48h 2.6µM*, SARS PLP yeast -7% and CHX counter 27*.
For O=C(NCCS(=O)(=O)N1CCN(c2ccccc2F)CC1)c1cccs1 the results were Pf growth 96h 2%, Pf growth 48h inconclusive and SARS PLP yeast -1%.
Cc1ccccc1CNC(=O)Cc1ccccc1[N+](=O)[O-] was read as Pf growth 96h inconclusive, NS1 inh 0%, Shiga toxin inh 62*, Pf growth 48h 77%, SARS PLP yeast 12% and CHX counter 58*.
For CCOc1ccc(NC(=O)c2ccccc2NC(=O)CN(C)CC(=O)Nc2ccc(C)cc2)cc1 the results were Pf growth 96h inconclusive, NS1 inh 7%, Shiga toxin inh -9, Pf growth 48h 10µM*, SARS PLP yeast 1% and CHX counter -3.
For COc1ccc(C2N=C(N)N=C(N)N2c2ccc(C)cc2)cc1 (stereo not drawn) the results were Pf growth 96h 5.9µM*, NS1 inh 7%, Shiga toxin inh -6, SARS PLP yeast -2% and CHX counter -1.
For COc1cc(Cl)ccc1OCc1cc(C(=O)N2C[C@]3(C)C[C@H]2CC(C)(C)C3)no1 the results were Pf growth 96h 29%, NS1 inh 11%, Shiga toxin inh 111*, Pf growth 48h inconclusive, SARS PLP yeast -12% and CHX counter 72*.
For COc1ccc(C)cc1NC(=O)CCN1CCN(c2ccccc2F)CC1 the results were Pf growth 96h inconclusive, NS1 inh -12%, Shiga toxin inh -9, Pf growth 48h inconclusive, SARS PLP yeast 1% and CHX counter -2.
`O=[N+]([O-])c1cccc(-c2c(-c3ccccc3)ncc3ccc(F)cc23)c1` gave Pf growth 96h 4.7µM*, Pf growth 48h -8% and SARS PLP yeast -4%.

Source: PubChem BioAssay (National Center for Advancing Translational Sciences (NCATS))
